Records with an inconclusive call do not appear. Calls of active or inactive are those of the source. The call rests on the fitted dose curve; in most records, active means well fitted inhibition curve with a large enough effect; inconclusive means small, poorly fitted or top-dose-only effect; inactive means flat fitted curve, though single readings scatter.
Key:
Experiment in all cases: Cytotoxic Profiling of Annotated Libraries Using Quantitative High-Throughput Screening (AID 1296008); further: nearly all actives have a fitted effect of over 60% in size
Settings in all cases: Five cell lines viability, CellTiter-Glo ATP luminescence, 48-72 h; max response: stronger effect = lower value
HaCat = test system: HaCat
Summary of the method: (§1)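 Cells exposed to compounds for 48 or 72 hr at 37 degrees Celsius. Viability read as ATP-coupled luminescence with CellTiter-Glo after 10 min at room temperature.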

KB-3-1 = test system: KB-3-1
Summary of the method: as §1

NIH3T3 = test system: NIH3T3
Summary of the method: as §1

Measured: max response
On the % scale 0 is the no-effect control and ±100 the full control effect.

CC1(C)CC[C@]2(C(=O)O[C@@H]3O[C@H](CO[C@@H]4O[C@H](CO)[C@@H](O)[C@H](O)[C@H]4O[C@@H]4O[C@H](CO)[C@H](O)[C@H](O)[C@H]4O)[C@@H](O)[C@H](O[C@@H]4O[C@H](CO)[C@@H](O)[C@H](O)[C@H]4O)[C@H]3O)CC[C@]3(C)C(=CCC4[C@@]5(C)CC[C@H](O[C@@H]6OC[C@@H](O)[C@H](O)[C@H]6O)[C@@](C)(C(=O)O)C5CC[C@]43C)[C@@H]2C1 (some centres not stated)
inactive: HaCat -16.1% | KB-3-1 4.92% | NIH3T3 1%

CC(C)[C@H]1CC[C@@]2(O)COC(=O)[C@H]2[C@@H]1/C=C(\CO)C(=O)O
inactive: HaCat -2.34% | KB-3-1 0.265% | NIH3T3 -2.01%

C[C@@H]1O[C@@H](O[C@H]2[C@H](OC(=O)[C@]34CCC(C)(C)C[C@H]3C3=CCC5[C@@]6(C)C[C@H](O)[C@H](O[C@@H]7O[C@H](CO)[C@@H](O[C@H]8OC[C@](O)(CO)[C@H]8O)[C@H](O)[C@H]7O)[C@@](C)(CO)C6[C@H](O)C[C@@]5(C)[C@]3(C)C[C@H]4O)OC[C@H](O)[C@@H]2O)[C@H](O)[C@H](O)[C@H]1O[C@@H]1OC[C@@H](O)[C@H](O[C@@H]2OC[C@](O)(CO)[C@H]2O)[C@H]1O (some centres not stated)
inactive: HaCat -7.37% | KB-3-1 8.08% | NIH3T3 -0.781%

CC(=O)C1=CCC2C3CCC4CC(O[C@@H]5O[C@H](CO)[C@@H](O[C@@H]6O[C@@H](C)[C@H](O)[C@@H](O)[C@H]6O)[C@H](O)[C@H]5O[C@@H]5O[C@H](CO)[C@@H](O)[C@H](O)[C@H]5O)CCC4(C)C3CCC12C (some centres not stated)
inactive: HaCat -22.8% | KB-3-1 | NIH3T3 -4.06%

— PubChem BioAssay (NCATS)
